Reference: article PMC13494018
A number with no mark means an inactive call. How the calls were made is not given here.

B1: design_602_0a1f3d3d-7d26-454b-9b34-ebe8ef9bc7d4_1230_dldesign_0_cycle1_af2pred (protein)
chain: AEAEKKAKEAVKLAEKYYEKAKELAKEAEKDPKLKEAAKKIKKDAEEIKKALEKGIKEGNEVEAAQTSKSLYRAAEAEYKRAKK
B2: design_602_0a1f3d3d-7d26-454b-9b34-ebe8ef9bc7d4_1202_dldesign_0_cycle1_af2pred (protein)
chain: DEVEKILKEALEKMEEYKKKALEEAAKKDPETSKKLTELIEKRFEKREKELKEEMKKNKNDPEKAKRIGFHAVARAEITYEQAKLA
B3: design_602_0a1f3d3d-7d26-454b-9b34-ebe8ef9bc7d4_268_dldesign_0_cycle1_af2pred (protein)
chain: VEEKAKKYIEEAKKKAKEMKELGKKNPAAKENYDAAAKVWETAAKEIEKDPSKAEEYEKKAKKTIAVLLDAANAEL
B4: design_602_0a1f3d3d-7d26-454b-9b34-ebe8ef9bc7d4_881_dldesign_0_cycle1_af2pred (protein)
chain: EKEKAAKKIAELMDKAYDLISDGGEAEIKKGKELAKEAVKLGKEAGPELAKKAEKGLRALERLAEETEKALKK
B5: design_601_c3fd07b4-2f34-4ad8-bd4e-2749faf628eb_1497_dldesign_0_cycle1_af2pred (protein)
chain: SMEEEEQRRRAIEELKRLMELADKSPSEIAKATREAVAATPLYAERIRKVGTAMMFNPEEGKKLAEEAIKELE
B6: design_602_0a1f3d3d-7d26-454b-9b34-ebe8ef9bc7d4_1205_dldesign_0_cycle1_af2pred (protein)
chain: LKERIEKLKEEGKKLEEEAEEMKDKDASAKLYQLAHAALAAAKRAEEALKAGNKEEAEKYLKIGEEAVKKGKEILKKGKA
B7: design_601_c3fd07b4-2f34-4ad8-bd4e-2749faf628eb_2331_dldesign_0_cycle1_af2pred (protein)
chain: HMEEEAYKAKVEKAKAAMKEAADKLVSDPEAAKKQITQIAKDTAKELIATGTPAGKAAAQDALAEATAAKTELDKKAK
B8: design_602_0a1f3d3d-7d26-454b-9b34-ebe8ef9bc7d4_127_dldesign_0_cycle1_af2pred (protein)
chain: AEEERRKALAKKRAERAKALAVEAKKEGNEEAAKYYEKAAELYAKAAEAPPEERGKLVDEAVEYYGEGELEKIKFK
B9: design_602_0a1f3d3d-7d26-454b-9b34-ebe8ef9bc7d4_595_dldesign_0_cycle1_af2pred (protein)
chain: AAAVKAKMQAIAAAAKDAAKRAKEVAEKTGSTEAEADAVRAQHLSDAATINANGTQAQADAAQARLDVLKARAEKLEKEAKE
B10: design_602_0a1f3d3d-7d26-454b-9b34-ebe8ef9bc7d4_204_dldesign_0_cycle1_af2pred (protein)
chain: SEEEKKKELLEKTEENKKYLEELRKKYEADPSYKVEAATAEAGVKAAEEAKGENFEEAAEKAQKAYNTFKRMEEAEEEAKKRA
B11: design_602_0a1f3d3d-7d26-454b-9b34-ebe8ef9bc7d4_1408_dldesign_0_cycle1_af2pred (protein)
chain: AAAAAAAAKAALDLAKEQLKKAKEYKELAKKYKEEGNISKANSAEADAINAAHAAIVAATKAAADPKYAAEAKKVKDEAEKLEKEVLE
B12: design_602_0a1f3d3d-7d26-454b-9b34-ebe8ef9bc7d4_1333_dldesign_0_cycle1_af2pred (protein)
chain: EKERKEKIAKILLESAKDAMKEAEKALKEGKAKKAMMLATLAVSSAKNAYDFGKEASKELAEEAKKALEEAKEMLKKVKKALE
B13: design_601_c3fd07b4-2f34-4ad8-bd4e-2749faf628eb_1838_dldesign_0_cycle1_af2pred (protein)
chain: SMAEEILKEFLELAKVMAEDPEKGAKLFAEKVKELDPSIYPFAEAAAKKAAEEGAPLEELERAARAFANVVTT
B14: design_601_c3fd07b4-2f34-4ad8-bd4e-2749faf628eb_2283_dldesign_0_cycle1_af2pred (protein)
chain: AAAEDEAKRALAKKKAEEAKKLAKEAVEGNAEKAEKAAKELEKILKELRALGKAASPAAKAALTAAAHTAAEAYAEAYSAAVVKKEKE
B15: design_601_c3fd07b4-2f34-4ad8-bd4e-2749faf628eb_2200_dldesign_0_cycle1_af2pred (protein)
chain: SSEYSKKLAEDLKTFVKNIRDIAKESGDPAVVEQAKAVMAAFVTSEEAGVAAAKKLEAYTKETTNPALAAKAATAYDALKNIADG
B16: design_601_c3fd07b4-2f34-4ad8-bd4e-2749faf628eb_1863_dldesign_0_cycle1_af2pred (protein)
chain: SEYEKELAKAEAFVKEALKKSKEEFIAETKKLFEEGSPVYQSALMRALTKAAKEYKDDPEKQKKALDARDTIVD
B17: design_602_0a1f3d3d-7d26-454b-9b34-ebe8ef9bc7d4_533_dldesign_0_cycle1_af2pred (protein)
chain: SLKEELAEKAEEKAKKAVEALKAYAKADPSKAEEMAAAAKKVKEAAERGKKGNVQEAGSAEVLAESALSAAEKKLKEL
B18: design_602_0a1f3d3d-7d26-454b-9b34-ebe8ef9bc7d4_194_dldesign_0_cycle1_af2pred (protein)
chain: AVEAAIEALEELAKKAPPELAEYLKRTAEAAKKAGEKVLRYAVRAAAYATIALEGSPEVAAEAIKKAKEQAEKAEKIAKE
B19: design_602_0a1f3d3d-7d26-454b-9b34-ebe8ef9bc7d4_1317_dldesign_0_cycle1_af2pred (protein)
chain: MEEKKEEEARKVAHEAFRVAALAENVASAAEKKGDEEIAKKAKEARKTAEKAMELAREGNVKEARKLAKEARKVVEELRKKLEA
B20: design_602_0a1f3d3d-7d26-454b-9b34-ebe8ef9bc7d4_299_dldesign_0_cycle1_af2pred (protein)
chain: EIGKIVDEALEKILELQAEAKKAGKEAAKEVDKVRKEMIKEAKKMAKEGKSAEEVKKFAEEKVEEAKKIAEEAKKK
B21: design_602_0a1f3d3d-7d26-454b-9b34-ebe8ef9bc7d4_227_dldesign_0_cycle1_af2pred (protein)
chain: GAAAKAEAAKLAHESNEAKAEAVAHPEKAAEEAKKIKERLKELEKKAKEAPAEVAKYYAKAAKIAKKNLEEAKKVAEEAKA
B22: design_602_0a1f3d3d-7d26-454b-9b34-ebe8ef9bc7d4_244_dldesign_0_cycle1_af2pred (protein)
chain: AAAEAAKAKVKAIAAKSYAKNPEAGQYITLALAFAKRGDLEEALASLDEAEKEDPTNYPEARAAVLAYYAALKA
B23: design_601_c3fd07b4-2f34-4ad8-bd4e-2749faf628eb_2458_dldesign_0_cycle1_af2pred (protein)
chain: MEKAKEEALKLIKELLEATKLPKGKASQIALELAAEADWLAKKSSPEAAELFNALAEAARAVVKDKEKGKELAKKVKEKVEK
B24: design_601_c3fd07b4-2f34-4ad8-bd4e-2749faf628eb_2299_dldesign_0_cycle1_af2pred (protein)
chain: MEAKEKAEKAIKRAKEIGEKLIKKVAFNPEAAEKVKKLTEEAIEAIKKDPEEGIKKGAEILQKAREYAAEVLAKN
B25: design_602_0a1f3d3d-7d26-454b-9b34-ebe8ef9bc7d4_418_dldesign_0_cycle1_af2pred (protein)
chain: SEEAKKLAEEAKKEMGNIRLDAYDKASEVNVEEAKKIFEEAKEKIEKIAKETAELVPEYAEEILKGGEKAMKALERAAKDIEKAE
B26: design_602_0a1f3d3d-7d26-454b-9b34-ebe8ef9bc7d4_487_dldesign_0_cycle1_af2pred (protein)
chain: EEEKRIEEAKKKAREAAEKAREYGKKIIKLGYDPKKAAELAQKAQEARAEAEALPEKAEEAAKKAKEAAEELEKLLKEAEA
B27: design_602_0a1f3d3d-7d26-454b-9b34-ebe8ef9bc7d4_1060_dldesign_0_cycle1_af2pred (protein)
chain: GEEKEKKVEEIEKKAKEEAKKYAEEIAKALKDPEKMKKIATEATDKLLEMAEEMVETDKKAGKKAAEMIREGLRIMKETYEKERKKA
B28: design_602_0a1f3d3d-7d26-454b-9b34-ebe8ef9bc7d4_766_dldesign_0_cycle1_af2pred (protein)
chain: GELEALAERAAELVLDPEKAEEGVALVVERLRALTDPAEIARLVQLVQQALAEAAAKNPEKAAQLRAAAKRVVEAAREIVAEKAAAA
B29: design_602_0a1f3d3d-7d26-454b-9b34-ebe8ef9bc7d4_990_dldesign_0_cycle1_af2pred (protein)
chain: MDKDGIAYSIKAKHIAEAALILGEKSTPEMAEVFKEVAELAKEAAEAALKDAETGKKLLKEVLKKAREAKKKAEEAKKA
B30: design_601_c3fd07b4-2f34-4ad8-bd4e-2749faf628eb_2221_dldesign_0_cycle1_af2pred (protein)
chain: GAAEEAKKALKEAKERIEKVATPETKEFHEKLKEEMEKKVKELMAGDPVEGAKAAAKAAAAYAQEAYEASAEARAKEIIKK
B31: design_602_0a1f3d3d-7d26-454b-9b34-ebe8ef9bc7d4_95_dldesign_0_cycle1_af2pred (protein)
chain: MEELAKKAEEVVEESGEALAKAPREKWPEISELRHESLRALREAGENPETREEHLKEGEKYLEEAKKLAEKGAKE
B32: design_602_0a1f3d3d-7d26-454b-9b34-ebe8ef9bc7d4_348_dldesign_0_cycle1_af2pred (protein)
chain: IDVKATADKFLKATEEAAKKDAELGKKTAKKAIYTLDVLGEADPEYKEYTDKKKEEIKKTLAELTAKQKAKE
B33: design_601_c3fd07b4-2f34-4ad8-bd4e-2749faf628eb_2023_dldesign_0_cycle1_af2pred (protein)
chain: MREEIIKAIKEAVKELKKLGKLAKEAKKKNPEIGKEAEKDAKKLQKELFEALSSENAVEKLKEVKEKTKKKIEEIKKKVEE
B34: design_601_c3fd07b4-2f34-4ad8-bd4e-2749faf628eb_1953_dldesign_0_cycle1_af2pred (protein)
chain: AVAAKAQAALDRTAALREKHPEAKEYLDKAEEEAKKALADPANAAEYLKKAANYLQEAYQEASEYEFKKK
B35: design_602_0a1f3d3d-7d26-454b-9b34-ebe8ef9bc7d4_19_dldesign_0_cycle1_af2pred (protein)
chain: MEEEEELKKKKEELLKLKKKLEEAYDIAAELAAKNPEYLDEVLEKYREGLRYLKLGGENPENYEEYYEKAKEKLKEIEEIAKKLK
B36: design_602_0a1f3d3d-7d26-454b-9b34-ebe8ef9bc7d4_576_dldesign_0_cycle1_af2pred (protein)
chain: AEAEKQAALAEASQLLLEANSFAKWVSEYAKELGQEDIAKKAEEAGKEYTKKAKAYIKAGKAEEAKKEAEKLLEEAEKLYKEAKEKA
B37: design_601_c3fd07b4-2f34-4ad8-bd4e-2749faf628eb_1955_dldesign_0_cycle1_af2pred (protein)
chain: MEQEKKDEELLKKVKELGKEATEKSLEDPEKAKEYRKKLIEEAKKAAAEASPEYAKKIAEEAQKAQEEITEAQVEGEKKKK
B38: design_602_0a1f3d3d-7d26-454b-9b34-ebe8ef9bc7d4_149_dldesign_0_cycle1_af2pred (protein)
chain: VVEKALKEMEKYIEKAKEEAIKINPKAKEYIEKRAKRIREEAKKGAEEAKKLYKEDPEKGKEKAKEALKKTKGLAESLIEHAKFSAK

Target: VTCN1, Q7Z7D3
Sequence (Q7Z7D3 whole entry): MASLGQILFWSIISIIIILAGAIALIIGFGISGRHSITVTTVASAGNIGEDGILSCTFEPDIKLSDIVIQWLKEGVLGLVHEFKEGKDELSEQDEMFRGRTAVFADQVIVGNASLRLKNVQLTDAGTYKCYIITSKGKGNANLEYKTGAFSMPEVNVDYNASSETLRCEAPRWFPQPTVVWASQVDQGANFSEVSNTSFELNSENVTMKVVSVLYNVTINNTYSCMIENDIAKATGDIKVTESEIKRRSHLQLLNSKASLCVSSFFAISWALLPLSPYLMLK

Binder | binding in a display sort
B1 | not found
B2 | not found
B3 | not found
B4 | not found
B5 | binds (active)
B6 | not found
B7 | not found
B8 | not found
B9 | not found
B10 | not found
B11 | not found
B12 | not found
B13 | not found
B14 | not found
B15 | not found
B16 | not found
B17 | not found
B18 | not found
B19 | not found

Binder | binding in a display sort
B20 | not found
B21 | not found
B22 | not found
B23 | not found
B24 | not found
B25 | not found
B26 | not found
B27 | not found
B28 | not found
B29 | not found
B30 | not found
B31 | not found
B32 | not found
B33 | not found
B34 | not found
B35 | not found
B36 | not found
B37 | not found
B38 | not found
